According to PubChem BioAssay (Tox21):
Inconclusive results are not listed. The source made the active and inactive calls. Unless noted, the call rests on the fitted dose curve; in most records, active means well fitted curve in the direction sought with a large enough effect in the repeat runs; inconclusive means weak or mixed curves; inactive means no such curve, though single readings can be large; an effect the other way counts as inactive or inconclusive.

What was measured:
[1] = A CellTox Green Cytotoxicity Assay to monitor cytotoxicity in HEK293 cells - 32 hour (AID 1224881); further: nearly all actives have a fitted effect of over 40% in size
Outline: (§1)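 HEK293 cells premixed with CellTox Green dye were seeded at 600 cells/well and left 5 h at 37 C/5% CO2 before pin transfer of 23 nL compound in DMSO. Fluorescence from dye bound to dead-cell DNA was read during 40 h treatment.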

[2] = A CellTox Green Cytotoxicity Assay to monitor cytotoxicity in HepG2 cells - 0 hour (AID 1224882); further: nearly all actives have a fitted effect of over 35% in size
Outline: (§2)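 HepG2 cells were seeded together with the CellTox Green dye at 600 cells/well, left 5 h at 37 C/5% CO2, then given compounds in DMSO. Fluorescence from dye bound to dead-cell DNA was read repeatedly over 40 h of treatment at 37 C.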

[3] = A CellTox Green Cytotoxicity Assay to monitor cytotoxicity in HepG2 cells - 32 hour (AID 1224883); further: nearly all actives have a fitted effect of over 50% in size
Outline: as §2

[4] = A CellTox Green Cytotoxicity Assay to monitor cytotoxicity in HEK293 cells - 8 hour (AID 1224884); further: nearly all actives have a fitted effect of over 35% in size
Outline: as §1

[5] = qHTS RealTime-Glo MT Cell Viability Assay in HepG2 cells - 16 hour (AID 1224885); further: nearly all actives have a fitted effect of over 50% in size
Outline: (§3)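 HepG2 suspension premixed with RealTime-Glo reagents is plated at 600 cells per well and left 5 h at 37 C/5% CO2. Compounds in DMSO then go in, and bioluminescence reflecting viable cell number is recorded over 40 h.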

[6] = qHTS RealTime-Glo MT Cell Viability Assay in HEK293 cells - 24 hour (AID 1224886); further: top concentration of the series differs between compounds; nearly all actives have a fitted effect of over 50% in size
Outline: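 Reads taken at 0, 8, 16, 24, 32 and 40 h from the same wells. HEK293 cells (600/well) carried RealTime-Glo reagents from seeding, with compound added after a 5 h settle at 37 C.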

[7] = qHTS RealTime-Glo MT Cell Viability Assay in HEK293 cells - 8 hour (AID 1224887); further: top concentration of the series differs between compounds; nearly all actives have a fitted effect of over 50% in size
Outline: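 HEK293 cells mixed with RealTime-Glo reagents (NanoLuc plus cell-permeant prosubstrate) at 600 cells/well, preincubated 5 h at 37 C/5% CO2, then given 23 nL compound in DMSO. Nonlytic luminescence from viable cells was read at 0, 8, 16, 24, 32 and 40 h.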

[8] = A CellTox Green Cytotoxicity Assay to monitor cytotoxicity in HEK293 cells - 16 hour (AID 1224888); further: nearly all actives have a fitted effect of over 35% in size
Outline: as §1

[9] = qHTS RealTime-Glo MT Cell Viability Assay in HepG2 cells - 0 hour (AID 1224889); further: nearly all actives have a fitted effect of over 50% in size; further: potency means the concentration at half of the fitted maximal effect
Outline: as §3

[10] = A CellTox Green Cytotoxicity Assay to monitor cytotoxicity in HepG2 cells - 8 hour (AID 1224890); further: nearly all actives have a fitted effect of over 45% in size
Outline: as §2

[11] = qHTS assay to identify small molecule antagonists of the estrogen receptor alpha (ER-alpha) signaling pathway using the BG1 cell line in the presence of 0.1 nM 17-beta-estradiol - cell viability counter screen (AID 1259241); further: nearly all actives have a fitted effect of over 40% in size
Outline: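 Viability in VM7Luc4E2 cells after 22 hr compound exposure under 0.1 nM 17beta-estradiol stimulation, by CellTiter-Fluor.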

[12] = qHTS assay to identify small molecule antagonists of the androgen receptor (AR) signaling pathway using the MDA cell line in the presence of 0.5 nM R1881 - cell viability counter screen (AID 1259242); further: nearly all actives have a fitted effect of over 45% in size
Outline: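 MDA-kb2 cells (human breast carcinoma, stably carrying MMTV-luciferase reporter) were exposed to compounds with 0.5 nM R1881 (final) for 16 hr at 37C, 0% CO2; viability then read as live-cell protease fluorescence (CellTiter-Fluor, 30 min) in the same wells.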

[13] = target: Estrogen receptor (Homo sapiens) (UniProt P03372); assay: qHTS assay to identify small molecule antagonists of the estrogen receptor alpha (ER-alpha) signaling pathway using the BG1 cell line in the presence of 0.1 nM 17-beta-estradiol (AID 1259244); further: nearly all actives have a fitted effect of over 50% in size
Estrogen receptor (Homo sapiens), sequence (P03372 whole entry, looked up): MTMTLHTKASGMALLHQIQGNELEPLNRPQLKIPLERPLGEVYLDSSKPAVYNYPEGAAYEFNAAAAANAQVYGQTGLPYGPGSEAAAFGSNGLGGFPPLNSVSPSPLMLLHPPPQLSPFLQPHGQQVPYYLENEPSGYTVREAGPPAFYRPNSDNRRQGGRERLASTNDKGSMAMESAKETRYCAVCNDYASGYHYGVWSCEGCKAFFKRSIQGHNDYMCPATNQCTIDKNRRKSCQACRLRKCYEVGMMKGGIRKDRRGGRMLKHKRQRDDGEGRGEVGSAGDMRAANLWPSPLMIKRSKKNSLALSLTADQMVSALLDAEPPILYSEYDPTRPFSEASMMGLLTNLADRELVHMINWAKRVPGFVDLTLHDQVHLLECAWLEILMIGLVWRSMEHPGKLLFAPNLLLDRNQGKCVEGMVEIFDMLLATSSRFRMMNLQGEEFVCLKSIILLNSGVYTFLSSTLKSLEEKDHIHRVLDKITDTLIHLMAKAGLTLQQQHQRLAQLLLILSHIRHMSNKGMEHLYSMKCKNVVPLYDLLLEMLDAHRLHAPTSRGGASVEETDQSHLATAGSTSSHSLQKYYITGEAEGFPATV
Outline: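 VM7Luc4E2 cells (endogenous full-length ER-alpha, stable 4xERE-luciferase) were grown 5 days in phenol red-free medium with charcoal-stripped FBS, then exposed 22 h at 37C to compounds plus 0.1 nM (final) 17beta-estradiol; ONE-Glo luminescence read-out.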

[14] = qHTS assay to identify small molecule phospholipidosis (PLD) inducers (AID 1259344; active means well fitted curve in the direction sought with a large enough effect; an effect the other way counts as inactive or inconclusive)
Outline: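 HepG2 cells on collagen I, attached 4 h at 37 C, were co-treated with compound and LipidTOX Red dye for 24 h at 37 C, then fixed with paraformaldehyde plus Hoechst 33342 and imaged by high-content microscopy for phospholipid accumulation.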

[15] = qHTS assay to identify small molecule HDAC inhibitors (AID 1259364); further: top concentration of the series differs between compounds; nearly all actives have a fitted effect of over 45% in size
Outline: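 Wild-type HCT-116 cells were plated overnight, exposed to compounds for 2 h at 37 °C, then given HDAC-Glo class I/II luminogenic reagent for 30 min at room temperature before luminescence was read.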

[16] = qHTS assay to identify small molecule HDAC inhibitors - cell viability counter screen (AID 1259365)
Outline: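 Cytotoxicity was gauged in wild-type HCT-116 cells after a brief 2hr treatment with DMSO-dissolved compounds at 37C and 5% CO2, using CellTiter-Glo luminescence developed for 30min at room temperature.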

[17] = qHTS assay to identify small molecule agonists of the sonic hedgehog signaling (Shh) pathway - cell viability counter screen (AID 1259366); further: nearly all actives have a fitted effect of over 50% in size
Outline: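 Stable Gli1-Luc NIH/3T3 clone, 2,000 cells/well. Compound exposure 24hr at 37C. Read-out: CellTiter-Fluor fluorescence.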

[18] = qHTS assay to identify small molecule antagonists of the sonic hedgehog signaling (Shh) pathway - cell viability counter screen (AID 1259367); further: nearly all actives have a fitted effect of over 55% in size
Outline: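 NIH/3T3-derived Gli1-Luc reporter cells (2,000 per well) rested 4 hr at 37 C, then received DMSO compounds plus conditioned medium. After 23 hr of treatment, CellTiter-Fluor was added for 1 hr at 37C and fluorescence read.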

[19] = qHTS assay to identify small molecule agonists of the sonic hedgehog signaling (Shh) pathway (AID 1259368; calls by dose curve; further: series mostly up to about 92 µM; nearly all actives have a fitted effect of over 15% in size)
Outline: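 NIH/3T3-derived 3T3Gli1-Luc cells carrying a stably integrated Gli1 response element–firefly luciferase reporter were plated, left 4 hr at 37 C, then given compounds in DMSO for 24 hr. Luminescence was read 30 min after adding luciferase reagent.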

[20] = target: Androgen receptor (Homo sapiens) (UniProt P10275); assay: qHTS assay to identify small molecule antagonists of the androgen receptor (AR) signaling pathway using the MDA cell line in the presence of 0.5 nM R1881 (AID 1259243); further: nearly all actives have a fitted effect of over 50% in size
Androgen receptor (Homo sapiens), sequence (P10275 whole entry, looked up): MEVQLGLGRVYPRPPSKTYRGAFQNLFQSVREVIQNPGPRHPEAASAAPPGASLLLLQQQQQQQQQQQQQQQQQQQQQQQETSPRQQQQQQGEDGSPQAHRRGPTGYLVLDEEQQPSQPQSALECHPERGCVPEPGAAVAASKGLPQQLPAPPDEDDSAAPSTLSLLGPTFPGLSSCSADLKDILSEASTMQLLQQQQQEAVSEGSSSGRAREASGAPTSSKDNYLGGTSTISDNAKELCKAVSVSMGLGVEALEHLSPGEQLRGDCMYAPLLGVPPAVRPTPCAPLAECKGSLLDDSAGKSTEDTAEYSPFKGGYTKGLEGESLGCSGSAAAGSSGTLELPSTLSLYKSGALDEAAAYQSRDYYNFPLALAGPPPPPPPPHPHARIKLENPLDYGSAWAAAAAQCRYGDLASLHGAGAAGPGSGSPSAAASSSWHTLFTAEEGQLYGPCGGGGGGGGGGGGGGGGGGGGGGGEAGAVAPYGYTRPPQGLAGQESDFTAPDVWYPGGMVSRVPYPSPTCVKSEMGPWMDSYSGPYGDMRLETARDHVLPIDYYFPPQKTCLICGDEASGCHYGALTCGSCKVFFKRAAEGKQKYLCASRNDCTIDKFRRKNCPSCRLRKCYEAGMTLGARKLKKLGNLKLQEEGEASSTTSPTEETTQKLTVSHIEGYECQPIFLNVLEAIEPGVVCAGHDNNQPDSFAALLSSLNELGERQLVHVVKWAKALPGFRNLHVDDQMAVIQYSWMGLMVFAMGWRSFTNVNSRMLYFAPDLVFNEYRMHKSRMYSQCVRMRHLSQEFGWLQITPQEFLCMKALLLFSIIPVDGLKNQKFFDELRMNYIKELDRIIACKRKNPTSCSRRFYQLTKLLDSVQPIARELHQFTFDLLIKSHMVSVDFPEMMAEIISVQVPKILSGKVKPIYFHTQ
Outline: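 MDA-kb2 human breast carcinoma cells carrying an MMTV-luciferase reporter (AR- and GR-responsive) were plated, rested 5 hr at 37C, dosed with compounds, then stimulated with 0.5 nM R1881 (final) for 16 hr; luminescence was read after ONE-Glo.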
On the % scale 0 is the no-effect control and ±100 the full control effect.

O=C[C@H](O)[C@@H](O)[C@H](O)[C@H](O)CO
inactive: Potency [1] | Potency [2] | Potency [3] | Potency [4] | Potency [5] | Potency [6] | Potency [7] | Potency [8] | Potency [9] | Potency [10] | outcome [11] | Potency [12] | outcome [13] | PLD induction [14] -4.07% [at 7.66 µM] | Potency [15] | outcome [16] | Potency [17] | Potency [18] | outcome [19]

NCCCNCCSP(=O)(O)O
inactive: cytotoxicity increase [1] -9.01% [at 6.97 µM] | cytotoxicity [2] 1.75% [at 6.97 µM] | cytotoxicity increase [3] -8.01% [at 6.97 µM] | cytotoxicity increase [4] 3.38% [at 6.97 µM] | activity change, negative = cytotoxic [5] 0.263% [at 6.97 µM] | activity change, negative = cytotoxicity [6] 4.08% [at 6.97 µM] | activity change, negative = cytotoxicity [7] 2.94% [at 6.97 µM] | activity change [8] -4.83% [at 6.97 µM, hits give high values] | activity change, negative = cytotoxicity [9] -0.885% [at 6.97 µM] | cytotoxicity increase [10] 0.329% [at 6.97 µM] | activity change, negative = cytotoxicity [11] -0.971% [at 8.39 µM] | viability change, negative = cytotoxic [12] 0.214% [at 8.39 µM] | activity change, negative = inhibition [13] 3.05% [at 8.39 µM] | Potency [14] | activity change, negative = cytotoxicity [16] 0.673% [at 8.39 µM] | viability change, negative = cytotoxic [17] -2.35% [at 8.39 µM] | viability change, negative = cytotoxic [18] 5.98% [at 8.39 µM] | activity change [19] -0.244% [at 8.39 µM]

CC(=O)OCC(=O)[C@@]1(O)CC[C@H]2[C@@H]3CCC4=CC(=O)CC[C@]4(C)[C@H]3C(=O)C[C@@]21C
active: Potency [9] 1.07 µM
inactive: Potency [1] | Potency [2] | Potency [3] | Potency [4] | Potency [5] | Potency [6] | Potency [7] | Potency [8] | Potency [10] | outcome [11] | Potency [12] | outcome [13] | Potency [14] | Potency [15] | outcome [16] | Potency [17] | Potency [18] | outcome [19]

NS(=O)(=O)c1ccc(C(=O)O)cc1
inactive: Potency [1] | Potency [2] | Potency [3] | Potency [4] | Potency [5] | Potency [6] | Potency [7] | Potency [8] | Potency [9] | Potency [10] | outcome [11] | Potency [12] | Potency [20] | outcome [13] | Potency [14] | Potency [15] | outcome [16] | Potency [17] | Potency [18] | outcome [19]

O=Cc1cccc([N+](=O)[O-])c1
inactive: Potency [1] | Potency [2] | Potency [3] | Potency [4] | Potency [5] | Potency [6] | Potency [7] | Potency [8] | Potency [9] | Potency [10] | outcome [11] | Potency [12] | outcome [13] | outcome [16] | Potency [17] | Potency [18] | outcome [19]

NC(CSCC(=O)O)C(=O)O (centres undefined)
inactive: Potency [1] | Potency [2] | Potency [3] | Potency [4] | Potency [5] | Potency [6] | Potency [7] | Potency [8] | Potency [9] | Potency [10] | outcome [11] | Potency [12] | outcome [13] | Potency [14] | outcome [16] | Potency [18] | outcome [19]

COC(=O)c1cc(C(=O)OC)cc(S(=O)(=O)O)c1
inactive: Potency [1] | Potency [2] | Potency [3] | Potency [4] | Potency [5] | Potency [6] | Potency [7] | Potency [8] | Potency [9] | Potency [10] | outcome [11] | Potency [12] | outcome [16] | Potency [17] | outcome [19]

CCN(Cc1ccncc1)C(=O)C(CO)c1ccccc1 (centres undefined)
inactive: Potency [1] | Potency [2] | Potency [3] | Potency [4] | Potency [5] | Potency [6] | Potency [7] | Potency [8] | Potency [10] | outcome [11] | Potency [12] | Potency [14] | Potency [15] | outcome [16] | Potency [17] | outcome [19]

O=C(O)CCCl
inactive: Potency [1] | Potency [2] | Potency [3] | Potency [4] | Potency [5] | Potency [6] | Potency [7] | Potency [8] | Potency [9] | outcome [11] | Potency [12] | outcome [13] | Potency [15] | outcome [16] | Potency [17] | Potency [18]

CCCN(CCC)CCc1cccc2c1CC(=O)N2
inactive: Potency [1] | Potency [2] | Potency [3] | Potency [4] | Potency [5] | Potency [6] | Potency [7] | Potency [8] | Potency [10] | outcome [11] | Potency [12] | Potency [14] | Potency [15] | outcome [16] | Potency [18] | outcome [19]

CC(=O)OCC(CCn1cnc2cnc(N)nc21)COC(C)=O
inactive: Potency [1] | Potency [2] | Potency [3] | Potency [4] | Potency [5] | Potency [6] | Potency [7] | Potency [9] | Potency [10] | outcome [11] | Potency [12] | Potency [20] | outcome [13] | Potency [14] | Potency [15] | outcome [16] | Potency [18] | outcome [19]

CC/C=C\CC/C=C/CO
inactive: Potency [1] | Potency [2] | Potency [3] | Potency [4] | Potency [5] | Potency [6] | Potency [7] | Potency [8] | Potency [9] | outcome [11] | Potency [12] | Potency [15] | outcome [16] | Potency [17] | Potency [18]

C/C=C(\C)C#N
inactive: Potency [1] | Potency [2] | Potency [3] | Potency [4] | Potency [5] | Potency [6] | Potency [7] | Potency [8] | Potency [9] | outcome [11] | Potency [12] | Potency [15] | outcome [16] | Potency [17] | Potency [18] | outcome [19]

CCCCCOC(=O)CCCCC
inactive: Potency [1] | Potency [2] | Potency [3] | Potency [4] | Potency [5] | Potency [6] | Potency [7] | Potency [8] | Potency [9] | outcome [11] | Potency [12] | outcome [13] | Potency [15] | outcome [16] | Potency [17] | outcome [19]

O=[N+]([O-])c1ccc(F)cc1F
inactive: Potency [1] | Potency [2] | Potency [3] | Potency [4] | Potency [5] | Potency [6] | Potency [7] | Potency [8] | Potency [9] | outcome [11] | Potency [12] | outcome [13] | Potency [15] | outcome [16] | Potency [18] | outcome [19]
